Source: PubChem BioAssay (NCATS)
Records with an inconclusive call do not appear. Where a call stands in place of a potency, no number is given. Active and inactive are the calls of the source. Calls follow the shape of the dose curve; as a rule, active = well fitted curve in the direction sought with a large enough effect; inconclusive = small, poorly fitted or top-dose-only effect, or another doubt; inactive = no such curve, though single readings can be large; an effect the other way counts as inactive or inconclusive.

What follows are compounds tested on Zika virus NS2B-NS3 protease (assay: Primary screen GU AMC qHTS for Zika virus inhibitors (AID 1347154; also: nearly all actives have a fitted effect of over 70% in size)). Details: Zika NS2B-NS3 unlinked protease, AMC fluorogenic substrate; series mostly up to 54.1 µM.
In short: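 Fluorogenic AMC-substrate cleavage by noncovalent NS2B-NS3 protease complex (25 nM, pH 8.0 Tris buffer with Tween 20) followed for 15 minutes at room temperature (~20% conversion). Percent inhibition from ex340/em450 signal change, fitted by 4-parameter Hill equation.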
For C=CCc1cc(OC)c(O)c(C(=O)NCCO)c1, the Potency was “inactive”.
With S=c1nc[nH]c2nc[nH]c12 the Potency was “inactive”.
With CNC[C@H](O)c1ccc(O)c(O)c1 the Potency was “inactive”.
In the case of CC(C)Oc1ccc2c(=O)c(-c3ccccc3)coc2c1, the Potency is reported as “inactive”.
N=C(N=C(N)N)N1CCOCC1 was tested, and the Potency was “inactive”.
In the case of CC1(C)NC(=O)N(c2ccc([N+](=O)[O-])c(C(F)(F)F)c2)C1=O, the Potency is reported as “inactive”.
For COc1ccccc1N1CCN(CCN(C(=O)C2CCCCC2)c2ccccn2)CC1, the Potency was “inactive”.
Cc1cccc(-c2[nH]ncc2-c2ccc3ncccc3n2)n1 was tested, and the Potency was “inactive”.
For CCOC(=O)C(C)Oc1cccc2c(=O)n(CC(=O)Nc3ccc4c(c3)OCCO4)ccc12 (centres undefined), the Potency was “inactive”.
For COc1ccc2cc([C@H](C)C(=O)O)ccc2c1, the Potency was “inactive”.
In the case of CN(C)CCCC1(c2ccc(F)cc2)OCc2cc(C#N)ccc21 (centres undefined), the Potency is reported as “inactive”.
In the case of C[C@@H](c1ncncc1F)[C@](O)(Cn1cncn1)c1ccc(F)cc1F, the Potency is reported as “inactive”.
O=C(c1ccccc1)c1ccc2n1CCC2C(=O)O (centres undefined) was tested, and the Potency was “inactive”.
In the case of C[C@@H](N)C1CCC(C(=O)Nc2ccncc2)CC1 (some centres undefined), the Potency is reported as “inactive”.
In the case of CC(=O)N1CCN(c2ccc(OC[C@H]3CO[C@](Cn4ccnc4)(c4ccc(Cl)cc4Cl)O3)cc2)CC1, the Potency is reported as “inactive”.

The compounds below were run on Zika virus NS2B-NS3 protease (unlinked complex) (assay: Primary screen GU Rhodamine qHTS for Zika virus inhibitors: Unlinked NS2B-NS3 protease assay (AID 1347159; also: nearly all actives have a fitted effect of over 60% in size)). Details: Recombinant ZIKV NS2B-NS3 protease, Rhodamine110 substrate fluorescence; series mostly up to 107 µM.
In short: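 Noncovalent NS2B hydrophilic domain–NS3 protease domain complex (25 nM) preincubated 15 min at room temperature with compounds (up to 114 microM) in 10 mM Tris-HCl pH 8.0, 0.01% Tween 20; 1.5 microM Rhodamine110 substrate added, fluorescence change over 15 min fitted to Hill equation.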
For CC(=O)NC[C@H]1CN(c2ccc(N3CCOCC3)c(F)c2)C(=O)O1, the Potency was “inactive”.
In the case of COc1ccccc1N1CCN(CCN(C(=O)C2CCCCC2)c2ccccn2)CC1, the Potency is reported as “inactive”.
With COc1ccc2cc([C@H](C)C(=O)O)ccc2c1 the Potency was “inactive”.
In the case of CN(C)CCCC1(c2ccc(F)cc2)OCc2cc(C#N)ccc21 (centres undefined), the Potency is reported as “inactive”.
